In PubChem BioAssay (EPA / NIEHS) one finds outcome and AC50 data, which are given here for 24 molecules.

Read-out in experiment [1]: Vascular endothelial growth factor receptor 2 (Homo sapiens) (UniProt P35968)
Description: BSK_4H_VEGFRII: BioMAP Diversity Plus: 4H Assay for Vascular endothelial growth factor receptor 2 (VEGFR2) Biomarker Activity (AID 2283031).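 As to AC50: cell-surface VEGFR2 protein level quantified by ELISA.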 The conditions noted are these: primary human endothelial cells (HUVEC); actives raise or lower the signal. The essentials: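 ELISA read-out of VEGFRII in primary human umbilical vein endothelium, taken 24 h after chemical treatment. Responses are expressed relative to DMSO, with bidirectional fitting.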

Read-out in experiment [2]: Human Leukocyte Antigen - DR isotype (HLADR), HLA-DRA (gene 3122)
Description: BSK_BE3C_HLADR: BioMAP Diversity Plus: BE3C Assay for Human Leukocyte Antigen - DR isotype (HLADR) Biomarker Activity (AID 2283032). Particulars: primary human bronchial epithelial cells; actives raise or lower the signal. The method in brief:
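BioMAP BE3C format: human bronchial epithelium, 24 h compound treatment, ELISA detection of HLA-DR, with bidirectional analysis relative to DMSO.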

Read-out in experiment [3]: Interferon-gamma inducible Protein 10 (IP10), CXCL10 (gene 3627)
The experiment in a line: BSK_BE3C_IP10: BioMAP Diversity Plus: BE3C Assay for Interferon-gamma inducible Protein 10 (IP10) Biomarker Activity (AID 2283034). The conditions noted are these: primary human bronchial epithelial cells; actives raise or lower the signal. The essentials: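 BE3C cells (human bronchial epithelial, primary); 24 h exposure; ELISA for IP-10; DMSO-referenced bidirectional fit.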

Read-out in experiment [4]: Monokine induced gamma interferon (MIG), CXCL9 (gene 4283)
Description: BSK_BE3C_MIG: BioMAP Diversity Plus: BE3C Assay for Monokine induced gamma interferon (MIG) Biomarker Activity (AID 2283035).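 As to outcome: MIG protein measured by ELISA in BE3C cultures after 24 h of dosing.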 The conditions noted are these: primary human bronchial epithelial cells; actives raise or lower the signal. The method in brief:
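Dose cells (human primary bronchial epithelial), incubate 24 h, quantify MIG by ELISA, then fit concentration–response in both directions relative to DMSO control.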

Read-out in experiment [5]: Transforming growth factor beta 1 (TGFb1), TGFB1 (gene 7040)
Description: BSK_BE3C_TGFb1: BioMAP Diversity Plus: BE3C Assay for Transforming growth factor beta 1 (TGFb1) Biomarker Activity (AID 2283036;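 as to outcome: TGF-b1 protein level measured by ELISA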). The conditions noted are these: primary human bronchial epithelial cells; actives raise or lower the signal. The essentials: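 TGF-b1 measured via ELISA, 24 h after chemical dosing of human bronchial epithelial cells (BE3C). Overt cytotoxicity assessed in parallel by SRB (0.1%, TCA-fixed, 560 nm); analysis bidirectional relative to DMSO.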

Read-out in experiment [6]: Plasminogen activator inhibitor-1 (PAI1), SERPINE1 (gene 5054)
The experiment in a line: BSK_BE3C_PAI1: BioMAP Diversity Plus: BE3C Assay for Plasminogen activator inhibitor-1 (PAI1) Biomarker Activity (AID 2283037). Particulars: primary human bronchial epithelial cells; actives raise or lower the signal. The method in brief:
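In this multiplexed primary-cell system, bronchial epithelial cells receive test chemical and are sampled at 24 h. PAI-1 is read by ELISA, with DMSO serving as negative control for bidirectional fitting.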

Read-out in experiment [7]: urokinase plasminogen activator (uPA), PLAU (gene 5328)
Description: BSK_BE3C_uPA: BioMAP Diversity Plus: BE3C Assay for urokinase plasminogen activator (uPA) Biomarker Activity (AID 2283038).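 As to outcome: uPA protein level quantified by ELISA in cell cultures; uPA read one day after compound addition.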 The conditions noted are these: primary human bronchial epithelial cells; actives raise or lower the signal. The essentials: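 Bronchial epithelial cells (human, primary); chemical 24 h; uPA by ELISA; bidirectional fit vs DMSO. SRB (0.1%, after 10% TCA fixation, 560 nm) in parallel cultures for cytotoxicity.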

Read-out in experiment [8]: Urokinase-type plasminogen activator receptor (uPAR), PLAUR (gene 5329)
The experiment in a line: BSK_BE3C_uPAR: BioMAP Diversity Plus: BE3C Assay for Urokinase-type plasminogen activator receptor (uPAR) Biomarker Activity (AID 2283039).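 As to outcome: uPAR protein level measured by ELISA on the cells; cells exposed to compound for one day before measurement.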 Particulars: primary human bronchial epithelial cells; actives raise or lower the signal. The essentials: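 Chemically treated human bronchial epithelial cells (lung primary) are assayed for uPAR by ELISA after 24 h, with data fitted in both directions using DMSO as negative control.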

Read-out in experiment [9]: Interleukin-6 (IL6), IL6 (gene 3569)
The experiment in a line: BSK_CASM3C_IL6: BioMAP Diversity Plus: CASM3C Assay for Interleukin-6 (IL6) Biomarker Activity for (AID 2283040). Particulars: primary human coronary artery smooth muscle cells; actives raise or lower the signal.

Read-out in experiment [10]: Vascular cell adhesion molecule 1 (VCAM1), VCAM1 (gene 7412)
Description: BSK_4H_VCAM1: BioMAP Diversity Plus: 4H Assay for Vascular cell adhesion molecule 1 (VCAM1) Biomarker Activity (AID 2283033).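 As to outcome: cell-surface VCAM-1 protein measured by ELISA.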 Particulars: primary human endothelial cells (HUVEC); actives raise or lower the signal. The essentials:
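In this human endothelial (HUVEC) system, biomarker ELISA was run 24 h after compound addition, and total protein in parallel wells was assessed by SRB at 560 nm; DMSO served as negative control.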

The source made the active and inactive calls. The calls were made as follows: active = hit-call score of the fitted dose curve at least 0.9, where 1 is the maximum; inactive = score below 0.9.

For the molecule `Cc1ccc2n[nH]nc2c1`, the outcome in [1], in experiment [2], in experiment [3], in experiment [4], in experiment [5] and in experiment [6] was inactive. For the same molecule, the result in experiment [7], in experiment [8] and in experiment [9] was inactive.
Turning to `O=[N+]([O-])c1cc(C(F)(F)F)ccc1Cl`, the result in [1], in [2], in experiment [3], in [4], in experiment [5] and in experiment [6] was inactive. The result in [7], in experiment [8] and in experiment [9] was inactive.
As to `Nc1cc([N+](=O)[O-])ccc1Cl`, the result in experiment [1], in [2], in experiment [3], in [4], in experiment [5] and in experiment [6] was inactive. Also, the result in [7], in experiment [8] and in [9] was inactive.
One may read the AC50 as the concentration giving half of the maximal activity seen. Regarding `BrC1CCC(Br)C(Br)CCC(Br)C(Br)CCC1Br` (stereo not given), the AC50 in [1] is 2.62 µM (active); in experiment [2] it was 1.49 µM (active); in [3], 1.55 µM (active). In addition, the result in experiment [4], in [5], in experiment [6], in experiment [7], in experiment [8] and in experiment [9] was inactive.
Consider `CCn1c2ccccc2c2cc(N)ccc21`, for which the outcome in experiment [1], in experiment [3], in experiment [4], in [5], in [7] and in [8] was inactive. In addition, the outcome in experiment [9] was inactive. The AC50 in experiment [2] was 2.24 µM (active); in experiment [6], 3.97 µM (active).
Consider `CC1COc2ccccc2N1C(=O)C(Cl)Cl` (stereo not given), for which the result in [1], in experiment [4], in experiment [5] and in experiment [8] was inactive. In addition, the AC50 was 7.78 µM (active) in experiment [2]; 12.2 µM (active) in [3]; 3.97 µM (active) in experiment [6]; 0.016 µM (active) in experiment [7]; 8.9 µM (active) in experiment [9].
`Cc1cc(C2(c3cc(C)c(O)cc3C)OS(=O)(=O)c3ccccc32)c(C)cc1O`: the result in experiment [1], in [2], in experiment [10], in experiment [3], in experiment [4] and in experiment [6] was inactive. The outcome in experiment [7], in experiment [8] and in [9] was inactive.
In the case of `C=C(C)C(=O)O[C@H]1C[C@@H]2CC[C@@]1(C)C2(C)C`, the AC50 in experiment [1] was 5.29 µM (active); in experiment [2], 20 µM (active); in [10], 10.1 µM (active); in experiment [3], 33.2 µM (active); in experiment [4] it was 30.4 µM (active); in [5], 26.4 µM (active). Further, the AC50 in [6] was 20 µM (active); in [7] it was 20 µM (active); in [8], 32.2 µM (active); in experiment [9], 13 µM (active).
Consider `CCCCCCCCC=O`, for which the result in experiment [1], in experiment [2], in experiment [10], in experiment [3], in experiment [4] and in [5] was inactive. Besides, the outcome in experiment [6], in experiment [7], in [8] and in experiment [9] was inactive.
With `CCCCCCCCCC=O`, the result in experiment [1], in experiment [10], in experiment [4], in [5], in experiment [6] and in [7] was inactive. Also, the result in experiment [8] and in experiment [9] was inactive. For the same molecule, the AC50 in [2] and in experiment [3] was 20 µM (active) each time.
Take `CCC(=O)OCc1ccccc1`: the result in experiment [1], in experiment [2], in experiment [10], in experiment [3], in experiment [4] and in experiment [6] was inactive. Moreover, the result in experiment [7], in [8] and in experiment [9] was inactive.
`CC(=O)/C=C/C1=C(C)CCCC1(C)C`: the result in experiment [1], in experiment [2], in experiment [10], in experiment [3], in experiment [4] and in [5] was inactive. For the same molecule, the result in experiment [6], in [7], in experiment [8] and in experiment [9] was inactive.
In the case of `CCCCC(CC)COCCC#N` (stereo not given), the outcome in experiment [1], in experiment [2], in experiment [3], in experiment [4], in experiment [5] and in [6] was inactive. The result in experiment [7], in experiment [8] and in experiment [9] was inactive.
In the case of `CC1CCC(C(C)CS)CC1S` (stereo not given), the result in experiment [1], in [5], in experiment [6] and in experiment [7] was inactive. Besides, the AC50 in experiment [2] is 20 µM (active); in experiment [3], 30.7 µM (active); in [4] it was 35.4 µM (active); in experiment [8], 20 µM (active); in [9] it was 33.5 µM (active).
In the case of `O=C(O)c1ccc([N+](=O)[O-])cc1`, the outcome in [1], in experiment [2], in experiment [3], in [4], in [5] and in [6] was inactive. Further, the result in [7], in experiment [8] and in experiment [9] was inactive.
`CCCCCCCCCCCCCCCCCC(=O)OCC(CC)CCCC` (stereo not given): the result in experiment [1], in experiment [2], in experiment [10], in experiment [3], in [4] and in experiment [5] was inactive. The result in experiment [7], in experiment [8] and in experiment [9] was inactive. For the same molecule, in [6], the AC50 is 0.25 µM (active).
As for `CN(CCOc1ccc(CC2SC(=O)NC2=O)cc1)c1ccccn1` (stereo not given), the outcome in [1], in experiment [4], in [5], in experiment [7] and in [9] was inactive. The AC50 in [2] is 20 µM (active); in experiment [10], 8.46 µM (active); in experiment [3], 11 µM (active); in [6], 0.21 µM (active); in [8] it was 3.97 µM (active).
Turning to `C=C[Si](OCC)(OCC)OCC`, the outcome in [1], in experiment [2], in [10], in [3], in experiment [4] and in [5] was inactive. Further, the outcome in experiment [6], in experiment [7], in experiment [8] and in experiment [9] was inactive.
Take `CCCCC(CC)COC(=O)/C=C\C(=O)OCC(CC)CCCC` (stereo not given): the result in experiment [1], in [2], in experiment [3], in [4], in experiment [5] and in experiment [6] was inactive. In addition, the result in experiment [7], in experiment [8] and in experiment [9] was inactive.
Turning to `Cc1ccc(O)c(C(C)(C)C)c1`, the result in experiment [1], in [5] and in experiment [6] was inactive. In addition, the AC50 in experiment [2] is 30.5 µM (active); in experiment [10], 30.5 µM (active); in experiment [3], 36.8 µM (active); in experiment [4], 35 µM (active); in [7] it was 31.6 µM (active); in experiment [8], 20 µM (active). Also, in experiment [9], the AC50 was 10.6 µM (active).
`CC(=O)Nc1ccccc1O`: the outcome in experiment [1], in experiment [2], in [3], in experiment [4], in experiment [5] and in experiment [6] was inactive. The outcome in experiment [7], in experiment [8] and in [9] was inactive.
Consider `O=C1CCCCCCCCCCCCCCO1`, for which the result in experiment [1] and in [4] was inactive. Moreover, the AC50 in experiment [2] is 20 µM (active); in experiment [3], 12.6 µM (active); in experiment [5], 14.6 µM (active); in experiment [6] it was 20 µM (active); in experiment [7], 32.7 µM (active); in [8], 20 µM (active). Besides, the AC50 in experiment [9] is 31.6 µM (active).
In the case of `C#C[C@]1(O)CC[C@H]2[C@@H]3CCC4=Cc5oncc5C[C@]4(C)[C@H]3CC[C@@]21C`, the result in experiment [1], in experiment [2], in [4], in [5], in experiment [6] and in experiment [7] was inactive. Besides, the outcome in experiment [8] and in experiment [9] was inactive. In addition, the values for the AC50 in [10] and in [3] were 30.1 µM (active) and 31.2 µM (active), respectively.
On to `OC[C@H]1O[C@H](O[C@]2(CCl)O[C@H](CCl)[C@@H](O)[C@@H]2O)[C@H](O)[C@@H](O)[C@H]1Cl`, for which the result in [1], in [2], in experiment [10], in experiment [3], in experiment [4] and in [6] was inactive. Also, the result in experiment [7], in experiment [8] and in [9] was inactive.
